# Source: the supplement of paper PMC6555819
# How the values were obtained:
# Test in all cases: PBM binding z-score (relative to random genomic background probes); higher = stronger binding; sequences stand for … in GC…GCGATTGACAGCGTAGAATGAAGG
# [1] = system: FXR:RXRa (NR concentration 270 nM, RXRa partner concentration 90 nM)
# Outline: (§1)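 Binding buffer was PBS pH 7.4 with 2% milk, 0.02% Triton X-100, 1 mM DTT, 0.2 mg/mL BSA and 0.4 mg/ml salmon testes DNA. In it, ligand-free nuclear receptor dimers were incubated 1 h on custom Agilent 4×180K protein-binding microarrays carrying double-stranded probes. Antibodies against each partner (one per run) detected binding, and z-scores were calculated against random background probes after regression normalization of scanned fluorescence.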
# [2] = system: LXRa:RXRa (NR concentration 270 nM, RXRa partner concentration 90 nM)
# Outline: as §1
# [3] = system: LXRa homodimer (NR concentration 270 nM)
# Outline: as §1
# [4] = system: LXRb:RXRa (NR concentration 270 nM, RXRa partner concentration 90 nM)
# Outline: as §1
# [5] = system: LXRb homodimer (NR concentration 270 nM)
# Outline: as §1
# [6] = system: PPARa:RXRa (NR concentration 270 nM, RXRa partner concentration 90 nM)
# Outline: as §1
# [7] = system: PPARg:RXRa (NR concentration 180 nM, RXRa partner concentration 90 nM)
# Outline: as §1
# [8] = system: PPARg:RXRa 270nM:90nM, anti-RXR (NR concentration 270 nM, RXRa partner concentration 90 nM)
# Outline: as §1
# [9] = system: PPARg:RXRa 30nM:10nM, anti-RXR (NR concentration 30 nM, RXRa partner concentration 10 nM)
# Outline: as §1
# [10] = system: PPARg:RXRa 90nM:30nM, anti-RXR (NR concentration 90 nM, RXRa partner concentration 30 nM)
# Outline: as §1
Sequence,PBM binding z-score [1],PBM binding z-score [2],PBM binding z-score [3],PBM binding z-score [4],PBM binding z-score [5],PBM binding z-score [6],PBM binding z-score [7],PBM binding z-score [8],PBM binding z-score [9],PBM binding z-score [10]
CCTTCCGGGTCACTGACAGGTTATAGCATTTGGA,4.43,3.92,0.31,3.22,0.12,5.01,4.96,5.08,1.75,3.7
AGCTCTAGGTAACAAGTTCAGTGAAAGAGAGGAC,0.5,0.614,0.194,0.684,0.134,1.53,1.33,1.92,0.448,1.34
AATACAGAGTCACTAGGCCAGAGTAGGTACGAAT,-0.115,-0.0616,-0.358,-0.555,-0.252,0.626,1.31,0.617,0.184,0.718
CCTATTAGTTGATCATAAGGGCAACCGAAGCTCG,0.383,0.258,0.608,0.291,0.94,0.433,0.394,0.295,0.0236,0.185
CGAACTAGGTCATGGACAGTGAATCTCCGCACGC,3.63,2.28,0.076,1.46,-0.358,4.61,7.41,6.4,3.88,6.02
CCTTACGGGTCACTGACAGGTTATAGGATTTGGA,4.95,4.33,0.341,3.36,-0.182,5.09,4.36,4.46,1.48,3.55
GCTAGCAGGCCATTTGGTTCACTCAATGACGGGC,-0.456,-0.57,-0.84,-0.649,-0.937,-0.204,0.226,-0.536,-0.633,-0.582
TCTGCTAGGTAAGTTGGTCAGCTAACGAGCTGCC,-0.553,-0.651,-0.909,-0.852,-0.795,-0.166,-0.748,0.411,1.22,0.642
ATATGTAGGTAAGCTGGGGTCATTCAGACTAGGC,4.33,4.31,1.73,4.3,1.58,4.98,4.31,4.65,2,3.77
ATCTCTAGGTAAAGATAGTTAAGTGAATGCAAAT,-0.0331,0.0561,-0.0773,0.142,0.643,-0.0582,0.771,0.421,0.415,0.236
ATCTCTAGGTAAAGATAGATCAGTGAATGCAAAT,0.447,0.581,0.166,0.000708,0.387,0.00369,0.763,0.278,0.36,0.457
GATACAGGGTCAGTTAGAGGCCAGAGTATGGAAA,4.02,2.54,0.247,2.39,0.0768,3.64,2.24,2.27,0.448,1.45
CGTCCTAGGTCATAGGAGGTCAGTGAAGACAGAT,5.53,6.34,3.87,5.18,0.0467,4.91,3.72,4.05,1.4,3.09
TCGAGTAGGTCAGGGGCATTCAGAATGGCGTCGA,2.3,1.52,-0.495,1.9,-0.546,3.41,4.73,4.8,2.48,4.21
CCTACTGGGCCATCAGGTCATGGATATCAACGTT,1.24,1.22,0.743,1.49,-0.453,3.14,3.59,4.15,1.85,3.37
ATCTCTAGGAAAAGATAGTTCAGTGAATGCAAAT,0.351,0.417,0.457,0.247,0.273,-0.0453,0.305,-0.0709,0.0801,-0.0493
ACTATTAGTTGTGACGAGGGCAACCGATAGGTTG,-0.101,-0.0626,-0.0175,-0.0591,-0.181,0.388,0.623,0.256,-0.152,0.259
CGTAGTTGGTCAAGGTCACACACGCTATAGGTAC,4.12,3.72,1.39,3.6,0.592,4.13,3.4,3.54,1.47,2.64
TCATATAGGTAAAAAGGTGAAAGTCCGTAAGTTA,1.56,1.85,0.558,1.8,0.394,3.53,3.87,5.05,5.01,5.53
GCTAGTTGGTCAGTGAAAGGTCACACACCGGTCG,3.55,4.39,4.49,3.7,0.467,4.43,4.64,5.57,3.93,5.67
AATACAGGGTCATGGTAGGCCAGAGTACGCACAG,7.24,6.51,2.02,4.67,1.09,6.07,6.85,6.13,2.87,4.97
CATACAGGGTCAGCTAGCCCAGAGTAGGGACGGC,4.68,3.03,-0.244,2.21,0.0889,4.36,3.35,2.84,0.528,1.8
CAAACTAGGTCACCGGAAGGTCAAACTCCGCATG,6.33,6.34,6.11,5.67,1.82,6.19,9.8,7.8,6.23,7.86
